According to PubChem BioAssay (NCI):
Compounds without any hit were thinned out: in the full panel of roughly 83,000, 20% have a hit.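 Growth was measured after 48 h exposure to one concentration of compound in 96-well plates. Values under 10 count as active.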 Values without a mark were called inactive. Active and inactive are the calls of the source.

These compounds were tested on MOLT-4 leukemia (assay: NCI-60 one-dose screen, 48 h (100 = growth as untreated, 0 = no growth, -100 = all killed)). Conditions: 10 µM unless noted.

| Compound | growth |
| --- | --- |
| C=C(C)[C@@H]1CC[C@]2(C(N)=O)CC[C@]3(C)[C@H](CC[C@@H]4[C@@]5(C)CC[C@H](O)C(C)(C)[C@@H]5CC[C@]43C)[C@@H]12 | 1.86% [100 µM] (active) |
| CCN1CCN(CC(=O)Nc2nc3ccc(NCc4ccc(Cl)cc4)cc3s2)CC1 | 54.4% |
| COc1cc(C)cc2oc3oc(=O)c(C(=O)c4cc5cc(Br)ccc5o4)cc3c(=O)c12 | 106% |
| O=S(=O)(NCCCNc1nccc(-c2c(-c3cccc(F)c3)nc3occn23)n1)c1cccc2ccccc12 | 5.16% (active) |
| CC1(C)[C@@H](NOCCCN)CC[C@]2(C)[C@H]3C(=O)C=C4[C@@H]5C[C@](C)(C(=O)O)CC[C@]5(C)CC[C@@]4(C)[C@]3(C)CC[C@@H]12 | -6.4% [100 µM] (active) |
| O=c1[nH]c(CN2CCN(c3cccc(Cl)c3)CC2)nc2cc(Cl)ccc12 | 120% |
| COc1cc2c(O)n(CCCN3CCOCC3)c3c4cnc5cccc(c(=O)c3c2cc1OC)c54 | 11.8% |
| CCOC(=O)c1sc2nc(-c3cc(OC)c(OC)c(OC)c3)nc(N3CCOCC3)c2c1C | 17.1% |
| Cc1cc(C)c(S(=O)(=O)/N=c2/n(-c3ccccc3)nc3n2CCN3C2=NCCN2)c(C)c1 | 66.2% |
| Cc1ccc(S(=O)(=O)N/N=C2\CC3CCC2(C)C3(C)C)cc1 (configuration not stated) | 111% |
| N#C/C(C(=O)c1ccccc1)=C1/C(=O)Nc2ccccc21 | 90.4% |
| CCc1ccc(C2=C/C(=C/c3ccccc3)C(=O)N2CCc2ccc(S(N)(=O)=O)cc2)cc1 | 97% |
